Consider 14 compounds from PubChem BioAssay (NCI).

Among the test systems are SK-MEL-2 melanoma; EKVX NSCLC; SN12C renal; UO-31 renal; TK-10 renal; ACHN renal; CAKI-1 renal; CCRF-CEM leukemia; MOLT-4 leukemia; A498 renal.
Test in all cases: NCI-60 one-dose screen, 48 h (100 = growth as untreated, 0 = no growth, -100 = all killed)
Conditions in all cases: 10 µM unless noted

The panel holds about 83,000 compounds, 20% with a hit somewhere; the sample as a whole holds those more often.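 Activity criterion: percent growth below 10, measured after cells in 96-well plates were exposed to a single compound concentration for 48 hours.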 Unmarked numbers belong to inactive results. Active and inactive are the calls of the source.

`COC1CC(C)C(OC)c2cc(O)cc(c2O)NC(=O)/C(C)=C/C=C\C(C)C(OC(N)=O)/C(C)=C\C(C)C1OC` (centres undefined): the growth in the assay on SK-MEL-2 melanoma is 39.4%; in the assay on EKVX NSCLC it was 41%; in the assay with SN12C renal it was 30.3%; in the assay on UO-31 renal, -70.9% (active); with TK-10 renal, 68%; with ACHN renal, 28.5%. Besides, the figures for the growth with CAKI-1 renal, with CCRF-CEM leukemia and in the assay with MOLT-4 leukemia were 54.2%, -30.7% (active) and -23.4% (active), respectively.

Turning to `O=[N+]([O-])c1ccc([I+]c2ccccc2)cc1`, the growth was -17.9% (active) with SK-MEL-2 melanoma; -62.4% (active) in the assay on EKVX NSCLC; -56.2% (active) in the assay with SN12C renal; 46.9% in the assay on UO-31 renal; 3.24% (active) in the assay with TK-10 renal; 64.2% with ACHN renal. Moreover, the growth with CAKI-1 renal was 23.1%; in the assay on A498 renal, 39.6%; with MOLT-4 leukemia, 22.9%.

As to `CCC1CCCCN1C(=S)N/N=C(\C)c1ccccn1` (centres undefined), the growth in the assay with SK-MEL-2 melanoma was -11.9% (active); in the assay with EKVX NSCLC it was 10.9%; in the assay on SN12C renal, 7.07% (active); in the assay on UO-31 renal, -17.6% (active); in the assay on TK-10 renal, 19.7%; with ACHN renal, 7% (active). The growth in the assay with CAKI-1 renal is 10.4%; in the assay on A498 renal it was -21.9% (active); with MOLT-4 leukemia, 13.3%.

On to `O=C1/C(=C/c2ccccc2)CCC/C1=C\c1ccccc1`, for which the growth in the assay with SK-MEL-2 melanoma was 99.7%; with EKVX NSCLC, 96.1%; with SN12C renal it was 93.2%; with UO-31 renal, 88.1%; in the assay on TK-10 renal it was 104%; in the assay with ACHN renal it was 95.6%. Further, the growth in the assay on CAKI-1 renal was 84.3%; in the assay with A498 renal, 84.6%; in the assay with CCRF-CEM leukemia, 76.3%; with MOLT-4 leukemia it was 73%.

Consider `O=[N+]([O-])CC(O)c1ccccc1` (centres undefined), for which the growth was 120% in the assay with SK-MEL-2 melanoma; 113% with EKVX NSCLC; 101% in the assay with SN12C renal; 96.8% in the assay with UO-31 renal; 111% in the assay on TK-10 renal; 102% in the assay on ACHN renal. Further, the growth with CAKI-1 renal is 95.9%; with CCRF-CEM leukemia, 104%; with MOLT-4 leukemia it was 98.6%.

With `O=C1/C(=C\c2ccc([N+](=O)[O-])cc2)CS(=O)(=O)C/C1=C/c1ccc([N+](=O)[O-])cc1`, the growth in the assay with SK-MEL-2 melanoma is -35.9% (active); in the assay on EKVX NSCLC it was -63.4% (active); in the assay with SN12C renal, -41.1% (active); in the assay on UO-31 renal, -95.4% (active); in the assay on TK-10 renal, -99% (active); in the assay with ACHN renal it was -98.8% (active). Also, the growth with CAKI-1 renal is -92.3% (active); with CCRF-CEM leukemia it was -31.6% (active); in the assay on MOLT-4 leukemia, -34.7% (active).

As for `CC(=O)c1c(O)c(C)c(O)c2c1OC1=CC(=O)C(C(C)=O)C(=O)C12C` (centres undefined), the growth in the assay with SK-MEL-2 melanoma is 83.7%; with EKVX NSCLC, 51.9%; with SN12C renal, 143%; in the assay with UO-31 renal, 58.7%; in the assay on TK-10 renal it was 103%; in the assay on ACHN renal, 89%. Further, the growth was 74.2% in the assay with CAKI-1 renal, 76.3% in the assay on A498 renal and 71.9% in the assay with MOLT-4 leukemia.

As for `NC(=Nc1nc(-c2ccccn2)cc2ccccc12)c1ccccn1`, the growth was 66.5% with SK-MEL-2 melanoma; 16.5% in the assay on EKVX NSCLC; 26.2% in the assay with SN12C renal; 2.9% (active) in the assay with UO-31 renal; 31.5% in the assay on TK-10 renal; 8.11% (active) with ACHN renal. For the same compound, the values for the growth in the assay with CAKI-1 renal, with CCRF-CEM leukemia and in the assay on MOLT-4 leukemia were 2.97% (active), 0.348% (active) and -3.87% (active), respectively.

Turning to `CCN1/C(=C/C(C)=C/c2sc3ccc4ccccc4c3[n+]2CC)Sc2ccc3ccccc3c21`, the growth was -93.5% (active) in the assay on SK-MEL-2 melanoma; -90.8% (active) in the assay with EKVX NSCLC; -84.9% (active) in the assay with SN12C renal; -89.8% (active) in the assay with UO-31 renal; -97.3% (active) in the assay with TK-10 renal; -97.2% (active) in the assay on ACHN renal. Moreover, the growth in the assay with CAKI-1 renal is -97.9% (active); in the assay on A498 renal, -98.3% (active); in the assay with MOLT-4 leukemia, -43.6% (active).

In the case of `NC(=S)N/N=C\c1nccc2c(C(F)(F)F)cccc12`, the growth in the assay on SK-MEL-2 melanoma is -7.77% (active); in the assay with EKVX NSCLC it was 1.87% (active); with SN12C renal, 17.2%; in the assay on UO-31 renal, -35.2% (active); with TK-10 renal, 17%; in the assay on ACHN renal, 6.72% (active). In addition, the results for the growth in the assay on CAKI-1 renal, in the assay with CCRF-CEM leukemia and in the assay on MOLT-4 leukemia were -2.51% (active), -9.85% (active) and -40.2% (active), respectively.

For the compound `CCN(CC)CC(O)CNc1ccc(NCC2CO2)c2c1C(=O)c1ccccc1C2=O` (centres undefined), the growth with SK-MEL-2 melanoma is -46.5% (active); with EKVX NSCLC it was 23.5%; in the assay with SN12C renal it was -15.9% (active); in the assay on UO-31 renal, -40.6% (active); in the assay on TK-10 renal, -27% (active); with ACHN renal, -55.1% (active). In addition, the growth is -32% (active) in the assay with CAKI-1 renal, 81.6% in the assay on A498 renal, -29.9% (active) in the assay with CCRF-CEM leukemia and -23.1% (active) in the assay with MOLT-4 leukemia.

Consider `Nc1cc(-c2ccccc2)ccc1O`, for which the growth with SK-MEL-2 melanoma is 120%; in the assay with EKVX NSCLC it was 96.4%; in the assay on SN12C renal, 104%; with UO-31 renal, 93.4%; with TK-10 renal, 127%; in the assay with ACHN renal, 104%. The results for the growth in the assay on A498 renal, in the assay on CCRF-CEM leukemia and in the assay with MOLT-4 leukemia were 93%, 37.2% and 25.1%, respectively.

For the compound `CCC(C)C(N)C(=O)NC(CC(N)=O)C(=O)NC(CC(C)C)C(=O)NC(CCCCN)C(=O)NC(C)C(=O)NC(CC(C)C)C(=O)NC(C)C(=O)NC(C)C(=O)NC(CC(C)C)C(=O)NC(C)C(=O)NC(CCCCN)C(=O)NC(CCCCN)C(=O)NC(C(=O)NC(CC(C)C)C(N)=O)C(C)CC` (centres undefined), the growth is 115% in the assay on SK-MEL-2 melanoma; 91.2% in the assay on EKVX NSCLC; 89.5% in the assay with SN12C renal; 97.4% with UO-31 renal; 106% in the assay on TK-10 renal; 87.3% with ACHN renal. The growth was 85.3% in the assay with CAKI-1 renal, 83.8% with CCRF-CEM leukemia and 94% in the assay with MOLT-4 leukemia.

Consider `NNc1cccc([N+](=O)[O-])c1`, for which the growth in the assay on SK-MEL-2 melanoma was 98%; with EKVX NSCLC, 79.9%; in the assay with SN12C renal, 102%; in the assay with UO-31 renal it was 83.1%; in the assay on TK-10 renal it was 98%; in the assay on ACHN renal, 88.7%. For the same compound, the growth is 56% in the assay with CAKI-1 renal, 83% with A498 renal, 38.1% in the assay on CCRF-CEM leukemia and 25.3% with MOLT-4 leukemia.
